In the library only some 21% were active in any assay of this set; here they are far more common.
Pf growth 48h – Primary qHTS for delayed death inhibitors of the malarial parasite plastid, 48 hour incubation | AID 504832, 2011 | Potency, µM (doses to about 28.7 µM), actives largely listed as inhibitors | P. falciparum luciferase growth in erythrocytes, 48 h | 310,000 compounds, 5.9% hits
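Cell-based growth assay: transgenic P. falciparum expressing firefly luciferase, cultured in red cells within RPMI 1640 containing 0.5% w/v Albumax, 24 mM bicarbonate and gentamycin. A drop in luciferase activity indicates inhibition.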
Pf growth 96h – Primary qHTS for delayed death inhibitors of the malarial parasite plastid, 96 hour incubation; P. falciparum luciferase reporter growth, 96 h; Potency, µM (series often up to 28.7 µM), usual class: inhibitors; 320,000 compounds, 6.9% hits
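Compounds incubated with erythrocytes infected by luciferase-expressing P. falciparum (2% hematocrit, 0.05% parasitemia final) for 96 hours, 37 C in 5% CO2. Growth inhibition scored as decreased luciferase luminescence.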
CHX counter – Cycloheximide Counterscreen for Small Molecule Inhibitors of Shiga Toxin; cell reporter, cycloheximide protein synthesis inhibition counterscreen; max response, %; 300,000 compounds, 12% hits; in the data active = max response mostly above about 13%, no sharp cut-off; inactive = mostly below about 14%; note: read at 38.3 µM for the half of the compounds with a filed dose
Shiga inhibitor – A qHTS for Small Molecule Inhibitors of Shiga Toxin; AID 2315, 2010; inhibition, % at 38.7 µM; 290,000 compounds, 9.2% hits; Vero cells, Shiga toxin protein synthesis inhibition reporter; in the data active = inhibition mostly above about 28%, no sharp cut-off; inactive = mostly below about 43%
HCV inhibitor – qHTS Assay for Inhibitors of Hepatitis C Virus (HCV); Potency, µM (top dose mostly 41.8 µM), hits mostly inhibitors; Huh7.5.1 HCVcc-Cre infection, luciferase reporter, 44 h; 340,000 compounds, 3.4% hits; AID 651820, 2012
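Infectious HCVcc-Cre (~0.5 moi) was added to cells just after compound, with cells seeded 4 h earlier at 1,000 per well. Luciferase activity after 44 h culture reported infection; substrate was incubated 15 min at room temperature before reading.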
HCMV inh – qHTS Assay for inhibitors of the human cytomegalovirus (HCMV) | HFF cells, HCMV-luciferase reporter, 72 h; hits give low values | activity change, negative = inhibition, % at 57.5 µM | 410,000 compounds, 4.5% hits; in the data active = activity change below about -60%; inconclusive = no clear call, values can overlap the other calls; inactive = above about -39%
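Cell-based, HFFs, 1000 cells/well, 16 h 37C; cpds in DMSO + HCMV-luc, MOI 1 PFU/cell; 72 h 37C; OneGlo luminescence after 5 min RT; norm. to buffer vs Salinomycin 10uM.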
Large screens that a line does not name were inactive. Unless noted, calls come from the whole dose curve; as a rule, active = well fitted inhibition curve with a large enough effect; inconclusive = small, poorly fitted or top-dose-only effect, or another doubt; inactive = no such curve, though single readings can be large or run the other way.

CCOc1cc(C=O)ccc1OCC(=O)N1CCCC1	none
Cn1c(-c2ccc(F)cc2)cnc1NCc1ccccc1F	Pf growth 48h inconclusive, CHX counter 17
c1ccc(CSc2nccc(-c3ccco3)n2)cc1	none (no result: Pf growth 48h, Pf growth 96h, CHX counter, Shiga inhibitor)
CN1CCSc2ccc(C(=O)NCc3ccccc3F)cc21	CHX counter 27.5, Shiga inhibitor 35.0
CCOC(=O)c1c(C)[nH]c(C)c1S(=O)(=O)N(C)CC(=O)NCc1cccc(Br)c1	Pf growth 48h inconclusive, Pf growth 96h 12µM
COc1ccc(Cn2nnc(C(=O)Nc3cc(OC)ccc3OC)c2N)cc1	none (no result: Pf growth 48h, Pf growth 96h, CHX counter, Shiga inhibitor, HCV inhibitor)
N#Cc1cccc(NC(=O)COC(=O)CCc2nc3ccccc3c(=O)[nH]2)c1	none
Cn1c2ccccc2c2c(C(=O)O)cn(C3CCCC3)c(=O)c21	Pf growth 96h inconclusive, HCV inhibitor inconclusive (no result: Pf growth 48h)
Cc1cc(C)nc(N/N=C/c2cccc3ccccc23)n1	CHX counter 47
O=C(NCc1ccccc1)C(Nc1ccccc1)c1ccccc1F (stereo unspecified)	none (no result: Pf growth 48h, Pf growth 96h, CHX counter, Shiga inhibitor, HCV inhibitor)
Cc1nn(C(C)C(=O)NCCN2CCCCCC2)c(=O)c2nn(-c3ccccc3)c(C)c12 (stereo unspecified)	none
O=C(Nc1ccc(Oc2cccnc2)cc1)c1ccc([N+](=O)[O-])cc1	Pf growth 48h inconclusive, HCV inhibitor inconclusive
CCn1cnc2cc(NCc3ccc(OC)cc3)ccc21	none (no result: Pf growth 48h)
CN1CCc2c(sc(NC(=O)C3COc4ccccc4O3)c2C(N)=O)C1 (stereo unspecified)	CHX counter 22, HCMV inh -63 (no result: HCV inhibitor)
C=CCNC(=S)Nc1cccc2ccccc12	none
Cc1n(CC(=O)c2ccc(F)cc2)c2ccccc2[n+]1C	Pf growth 48h 3.7µM, Pf growth 96h inconclusive
Cc1ccc(C2=NN(C(=O)CCC(=O)O)C(c3cn(-c4ccccc4)nc3-c3ccc(C)cc3)C2)cc1 (stereo unspecified)	Pf growth 48h inconclusive, HCMV inh -60
CCN1CCN(C(=O)Cc2coc3ccc4ccccc4c23)CC1	none (no result: Pf growth 96h)
COc1ccc(C)cc1NC(=O)n1ncc2cc(Cl)ccc21	Pf growth 96h 3.3µM (no result: HCMV inh)
Cc1nc(-c2nnc(SCC(=O)Nc3ccc(C(F)(F)F)cc3)n2C)cs1	Pf growth 48h inconclusive
C=CCn1c(-c2ccccc2)c[nH]c1=S	Pf growth 96h inconclusive, CHX counter 50.4, Shiga inhibitor 78.0
Cc1c(N(C(=O)CNC(=O)c2ccccc2)C2(C(=O)NC3CCCCC3)CCCCC2)c(=O)n(-c2ccccc2)n1C	Pf growth 48h 5.86µM, Pf growth 96h inconclusive, HCMV inh inconclusive
COc1ccc(N2C(=O)/C(=C\c3ccco3)N=C2SCC(=O)NC(C)(C)C)cc1Cl	Pf growth 48h inconclusive, Pf growth 96h inconclusive, CHX counter 13.4, HCV inhibitor inconclusive
Cc1ccc(NC(=O)c2c(C(F)(F)F)nn(C)c2SCc2cccc(C(F)(F)F)c2)cc1C	Pf growth 48h inconclusive, Pf growth 96h inconclusive, CHX counter 20, Shiga inhibitor 51, HCV inhibitor inconclusive, HCMV inh -88
CCN1C(=O)c2n[nH]c(C(=O)OC)c2C1=O	Pf growth 48h inconclusive, Pf growth 96h 10.4µM, HCV inhibitor inconclusive
CCN(CC)CCN1C(=O)C2C(C(=O)Nc3cccc(C)c3)C3C=CC2(O3)C1C(=O)NC1CCCC(C)C1C (stereo unspecified)	Pf growth 48h inconclusive, Pf growth 96h inconclusive
COc1ccc(CNc2nc3ccccc3n2Cc2ccc(C)cc2)cc1OC	Pf growth 48h inconclusive, Pf growth 96h inconclusive
CCOc1ccc(CNc2ccc3c(c2)nc(C)n3C)cc1	CHX counter 25.3, Shiga inhibitor active, HCV inhibitor inconclusive (no result: Pf growth 96h)
CSc1ccc(CCNC(=O)NCc2noc3ccccc23)cc1	none (no result: Pf growth 48h, Pf growth 96h, CHX counter, Shiga inhibitor, HCV inhibitor)
CSCC[C@@H](CO)NC(=O)c1ccc2nc(C3CCCCC3)oc2c1	Pf growth 96h inconclusive
O=C(NCCC1=CCCCC1)c1ccc2c(c1)N(Cc1ccc(Cl)cc1)C(=O)c1ccccc1S2=O (stereo unspecified)	none (no result: Pf growth 48h, Pf growth 96h, CHX counter, Shiga inhibitor, HCV inhibitor)
Cc1ccc(S(=O)(=O)N2CCCC(C(=O)Nc3ccc(NC(=O)c4ccccn4)cc3)C2)cc1 (stereo unspecified)	Pf growth 48h inconclusive, CHX counter 9.1 (no result: Pf growth 96h)
Cc1ccc(N2CCN(c3ncccc3[N+](=O)[O-])CC2)c(C)c1	HCV inhibitor inconclusive
CN(C)CCNC(=O)c1cc2c(s1)-c1ccccc1OC2	Pf growth 96h inconclusive, CHX counter 40, Shiga inhibitor 47, HCV inhibitor 25µM (no result: Pf growth 48h)
CN(C)Cc1ccccc1	none (no result: Pf growth 48h, Pf growth 96h, CHX counter, Shiga inhibitor, HCV inhibitor)
CN(CC(=O)NCc1ccc(F)cc1)S(=O)(=O)c1ccc(Br)s1	HCMV inh -71
Cc1ccc(Cl)cc1N1CCN(C(=O)Cn2c(-c3cccs3)cc3cc(F)ccc32)CC1	none (no result: Pf growth 48h, Pf growth 96h, CHX counter, Shiga inhibitor, HCV inhibitor)
O=C(Nc1ccc(Cl)cc1)C1CCCN(c2cnccn2)C1 (stereo unspecified)	Pf growth 96h inconclusive, CHX counter 24
O=C1c2ccccc2CN1CCNC(=S)NC1CCCCC1	CHX counter 31, Shiga inhibitor 45
O=C(Nc1cccc(Cl)c1)N(CCCN1CCOCC1)Cc1ccccc1F	Pf growth 96h 2.1µM
COc1ccc(-c2noc(N3CCC(C(=O)N4CCN(c5ccccc5F)CC4)CC3)n2)cc1	none (no result: Pf growth 48h, Pf growth 96h, CHX counter, Shiga inhibitor, HCV inhibitor)
CC(C)CCn1c(/C=C/c2ccccc2)nc2ccccc21	none (no result: Pf growth 48h, Pf growth 96h, CHX counter, Shiga inhibitor, HCV inhibitor)
c1ccc(CSc2n[nH]c(-c3ccco3)n2)cc1	CHX counter 20, Shiga inhibitor 81
CCC(C(=O)Nc1cccc(C#N)c1)n1c(=O)c(-c2ccccc2NC(C)=O)nc2ccccc21 (stereo unspecified)	none (no result: Pf growth 48h, Pf growth 96h, CHX counter, Shiga inhibitor, HCV inhibitor)
CCOC(=O)Nc1ccc2c(c1)N(C(=O)CN1CCN(CCO)CC1)c1ccccc1CC2	Pf growth 48h inconclusive, Pf growth 96h 12µM
C[C@H](NC(=O)c1cccc2ccccc12)C(O)c1nc2ccccc2[nH]1 (stereo partly specified)	none (no result: Pf growth 48h, Pf growth 96h, CHX counter, Shiga inhibitor, HCV inhibitor)
COCCN(CC(=O)Nc1ccccc1C(F)(F)F)C(=O)/C=C/c1ccc2ccccc2n1	Pf growth 48h inconclusive, Pf growth 96h 14.7µM (no result: CHX counter, Shiga inhibitor)
COCCn1c(-c2ccccc2)c(C)n2c3c(=O)n(C)c(=O)n(C)c3nc12	none (no result: Pf growth 48h, Pf growth 96h, CHX counter, Shiga inhibitor, HCV inhibitor)
CCOc1cc(C(=O)Nc2ccc(S(=O)(=O)Nc3cc(C)on3)cc2)cc(OCC)c1OCC	Pf growth 48h inconclusive, Pf growth 96h 10.4µM
CCc1cccc(NC(=S)Nc2cccc3ccccc23)c1	Pf growth 48h inconclusive, CHX counter 46, HCV inhibitor inconclusive
Cc1ccc(N/C=C(\C#N)c2ccc(OCCCF)cc2)cc1	HCV inhibitor inconclusive (no result: Pf growth 96h)
O=C(COC(=O)c1cccs1)Nc1nc(-c2ccccc2)cs1	none
CN1C[C@@H]2C(c3ccccc3)C3(c4ccc(C#N)cc4)CC2(C3)[C@H]1c1ccccc1 (stereo partly specified)	Pf growth 48h 10.4µM, Pf growth 96h 10.4µM

Source: PubChem BioAssay
